Experimental data taken from PubChem BioAssay AID489036 (National Center for Advancing Translational Sciences (NCATS), 2010).
Values joined by “and” are separate entries in the source; they are usually repeats but may differ in a detail not shown here. Equal values may be shown once. Results filed as inconclusive are left out. Entries that show only a call come without a potency. Active and inactive are the calls of the source. The call rests on the fitted dose curve; in most records, active means well fitted inhibition curve with a large enough effect; inconclusive means small, poorly fitted or top-dose-only effect, or effect the other way; inactive means flat fitted curve, though single readings scatter.

Test: VP16 selectivity assay for inhibitors of ROR gamma transcriptional activity
Conditions: Drosophila Schneider Gal4-VP16 UAS-luciferase reporter, 20 h; series mostly up to 92.2 µM
Description: NIH Molecular Libraries Probe Production Network [MLPCN] NIH Chemical Genomics Center [NCGC] MLPCN Grant: R03 DA026211-01 Assay Provider: Dan Littman, New York University Assay Overview: The retinoic acid-related orphan receptor (ROR) gamma is a transcription factor that has a central role in the differentiation of Th17 cells, a subset of T helper cells that secrete the inflammatory cytokines IL-17, IL-17F, and IL-22. Th17 cells have been implicated in graft versus host disease, autoimmune disease and asthma. ROR gamma is induced in naive T helper cells in the presence of TGF-beta combined with IL-6, IL-21, or IL-23, and thereafter directs the expression of the Th17 lineage cytokines. To identify nonspecific inhibitors, a Drosophila Schneider cell line was stably transfected with two vectors: a gene expressing a fusion of the Gal4 DNA binding domain and VP16 transactivation domain under the control of the metallothionine promoter and a Photinus luciferase reporter regulated by the Gal4 binding site enhancer, UAS. […] Small molecule inhibitors that inhibit components common to the RORgt and VP16 assays, such as the Gal4 DNA binding domain or the UAS luciferase reporter, will be active in both assays and thus scored as nonspecific.
Assay Protocol Summary: For screening, 600 cells in 4 uL/well were dispensed into white solid 1536-well plates (Grenier) using a solenoid-based dispenser. Following transfer of 23 nL compound or DMSO vehicle by a pin tool, the plates were incubated 1 hr at ambient temperature, and 1 uL/well copper sulfate (700 uM final concentration) was added. The plates were centrifuged 15 s at 1000 RPM and incubated 20 hr at ambient temperature. After addition of 1.5 uL Photinus luciferase detection reagent, the plates were incubated 10 min at ambient temperature and then read by an ViewLux (Perkin Elmer) to detect luminescence.

Row | SMILES | Potency
1 | COc1cc(O)c(C(CC(=O)N2CCCC(c3ccccc3)C2)c2ccc3c(c2)OCO3)c(OC)c1 (stereo not given) | inactive
2 | COCC1CCCCN1C(=O)c1cc(COc2ccc3ncccc3c2)on1 (stereo not given) | 16.2 µM (active)
3 | COc1cc(O)c(C(CC(=O)N2CCCC(C)C2)c2ccc(-c3ccccc3)cc2)c(OC)c1 (stereo not given) | inactive
4 | COc1cc(O)c(C(CC(=O)N2CC(C)OC(C)C2)c2ccc3c(c2)OCO3)c(OC)c1 (stereo not given) | inactive
5 | COc1ccccc1CNC(=O)[C@@H](NC(=O)C1CCN(C(=O)[C@@H]2CCCN2C(=O)OC(C)(C)C)CC1)C(C)C | inactive
6 | COc1cc(O)c(C(CC(=O)N2CCC(c3ccccc3)CC2)c2ccc(C)cc2)c(OC)c1 (stereo not given) | inactive
7 | CCOc1cccc(-c2cc(-c3n[nH]c(=S)n3CC)c3ccccc3n2)c1 | 2.29 µM (active) and 4.07 µM (active)
8 | COc1cc(O)c(C(CC(=O)N2CCCC(CN3CCCCC3)C2)c2ccc3c(c2)OCO3)c(OC)c1 (stereo not given) | inactive
9 | COc1ccc(C(CC(=O)N2CCCC(C)C2)c2c(O)cc(OC)cc2OC)c(OC)c1 (stereo not given) | inactive
10 | COc1ccc(C(CC(=O)N2CCCC(C)C2)c2ccccc2)cc1 (stereo not given) | inactive
11 | O=C(CCCOc1ccccc1)Nc1nc2ccccc2[nH]1 | 14.4 µM (active)
12 | COc1cc(O)c(C(CC(=O)N2CCCC(C(=O)N3CCCCC3)C2)c2ccc3c(c2)OCO3)c(OC)c1 (stereo not given) | inactive
13 | COc1cc(O)c(C(CC(=O)N2CCCC(C)C2)c2cccc3ccccc23)c(OC)c1 (stereo not given) | inactive
14 | COc1cc(OC)c(C(CC(=O)N2CCCC(C)C2)c2ccc3c(c2)OCO3)c(OCc2ccccc2)c1 (stereo not given) | 12.9 µM (active)
15 | COc1cc(O)c(C(CC(=O)N2CCC(Cc3ccccc3)CC2)c2ccc(OC)c(OC)c2)c(OC)c1 (stereo not given) | inactive
16 | CC1CCCN(C(=O)CC(c2ccccc2)c2ccc(O)cc2)C1 (stereo not given) | inactive
17 | COc1cc(O)c(C(CC(=O)N2CCCC(C)C2)c2ccc(OC)c(OC)c2)c(OC)c1 (stereo not given) | inactive
18 | O=S(=O)(c1ccc(NC(=S)N/N=C/c2ccc(Oc3ccccc3)cc2)cc1)N1CCOCC1 | 2.04 µM (active)
19 | CC(C)(C)c1ccc(-c2noc(CCC(=O)Nc3cccnc3)n2)cc1 | 2.04 µM (active)
20 | COC(=O)Cn1c(CN2CCc3ccccc3C2)nc2c1c(=O)n(C)c(=O)n2C | 9.11 µM (active)

Row | SMILES | Potency
21 | CC(C)(C(=O)Nc1nccs1)C(c1ccccc1)c1ccc(O)cc1 (stereo not given) | 36.3 µM (active)
22 | COc1ccc(CNC(=O)[C@H](Cc2ccccc2)NC(=O)C2CCN(C(=O)[C@@H]3CCCN3C(=O)OC(C)(C)C)CC2)cc1 | inactive
23 | COc1ccccc1C(CC(=O)N1C[C@H](C)C[C@H](C)C1)c1ccccc1 (stereo not given in full) | 32.3 µM (active)
24 | COc1cc(O)c(C(CC(=O)N2CC(C)NC(C)C2)c2ccc3c(c2)OCO3)c(OC)c1 (stereo not given) | inactive
25 | COc1cc(C)nc(-n2nc(C)cc2OC)n1 | 14.4 µM (active)
26 | COc1cc(O)c(C(CC(=O)N2CCOCC2)c2ccc3c(c2)OCO3)c(OC)c1 (stereo not given) | inactive
27 | COc1cc(O)c(C(CC(=O)N2CCc3ccccc32)c2ccc3c(c2)OCO3)c(OC)c1 (stereo not given) | inactive
28 | CCOC(=O)Cn1c(CN2CCc3ccccc3C2)nc2c1c(=O)n(C)c(=O)n2C | 5.12 µM (active)
29 | COc1cc(O)c(C(CC(=O)N2CCCC(c3nc4ccccc4o3)C2)c2ccc3c(c2)OCO3)c(OC)c1 (stereo not given) | inactive
30 | COc1cc(O)c(CCC(=O)N2CCCC(C)C2)c(OC)c1 (stereo not given) | inactive
31 | COc1cc(OC)c(C(CC(=O)N2CCCC(C)C2)c2ccc3c(c2)OCO3)c(OC)c1 (stereo not given) | 51.2 µM (active)
32 | Cc1ccc(C)c(/C=N/n2cc(-c3ccccc3)[nH]c2=S)c1 | 20.4 µM (active)
33 | CC1CCCN(C(=O)CC(c2ccc3c(c2)OCO3)c2ccc3ccccc3c2O)C1 (stereo not given) | inactive
34 | COc1cc(O)c(C(CC(=O)N2CCCC(C(=O)c3ccccc3)C2)c2ccc3c(c2)OCO3)c(OC)c1 (stereo not given) | inactive
35 | O=C(CCCN1C(=O)/C(=C/c2ccccc2Cl)SC1=S)Nc1cccnc1 | 28.8 µM (active)
36 | Cc1nn(-c2cc(C)c3ccccc3n2)c2c1C1C(C2)C1(C)C (stereo not given) | 22.9 µM (active)
37 | COc1cc(O)c(C(CC(=O)N2CCC(C)CC2)c2ccc(C)cc2)c(OC)c1 (stereo not given) | inactive
38 | CCOc1ccc(-c2cc(CCCC(=O)NCc3cccnc3)no2)cc1 | 2.88 µM (active)
39 | COc1ccc(-c2nnc(-c3ccc(N(C)C)cc3)o2)cc1 | inactive
40 | COc1cc(O)c(C(CC(=O)Nc2ccc(C)cc2)c2ccc3c(c2)OCO3)c(OC)c1 (stereo not given) | 40.7 µM (active)
